# Source: PubChem BioAssay (Tox21)
# Values joined by “and” are separate entries in the source; they are usually repeats but may differ in a detail not shown here. Equal entries are not always repeated. Records with an inconclusive call do not appear. Entries that show only a call come without a potency. More than one record can exist for a structure, and the calls need not agree. Active and inactive are the calls of the source. The call rests on the fitted dose curve; in most records, active means well fitted cell-killing curve with a large enough effect in the repeat runs; inconclusive means weak or mixed curves; inactive means flat fitted curve, though single readings scatter.
# Test: qHTS RealTime-Glo MT Cell Viability Assay in HepG2 cells - 24 hour (AID 1224867); further: nearly all actives have a fitted effect of over 50% in size
# Conditions: RealTime-Glo luminescence; series mostly up to 76.8 µM; activity change, negative = cytotoxicity: at the top concentration
# Excerpt: U.S. Tox21 Program National Center for Advancing Translational Sciences [NCATS] NIH Chemical Genomics Center [NCGC] U.S. Environmental Protection Agency [EPA] National Institutes of Environmental Health Sciences [NIEHS] National Toxicology Program [NTP] U.S. Food and Drug Administration [FDA] Tox21 Assay Overview: Measure of cell viability is critical in the cell-base assay. Analysis of cell viability is necessary for the characterization of cell responses to cytotoxic drugs and environmental stress. A RealTime-Glo MT Cell Viability Assay to monitor cell viability in real time of continues cell culture during 40 hours of compound treatment was used to screen Tox21 10K library compounds in HepG2 cells. The RealTime-Glo MT Cell Viability Assay is a nonlytic, homogeneous, bioluminescent method to measure cell viability in real time using a simple, plate-based method. The assay involves adding NanoLuc luciferase and a cell-permeant prosubstrate to cells in culture. Viable cells reduce the proprietary prosubstrate to generate a substrate for NanoLuc luciferase. This substrate diffuses from cells into the surrounding culture medium, where it is rapidly used by the NanoLuc Enzyme to produce a luminescent signal. The signal correlates with the number of viable cells, making the assay well suited for cytotoxicity studies.
# Tox21 Assay Protocol Summary: The mixture of HepG2 cell suspension and reagents were dispensed at 600cells/6 ul/well in 1536-well tissue culture treated black solid bottom plates using a Multidrop dispenser. After the assay plates were incubated at a 37 C/5% CO2 incubator for 5 hours, 23 nL of compounds dissolved in DMSO, positive and negative controls was transferred to the assay plate by a pintool work station. The plates were incubated at 37 C for 40 hours. The luminescence intensity were measured at 0h, 8h, 16h, 24h, 32h and 40h time points using ViewLux plate reader during compound treatment.
# Potency means the concentration at half of the fitted maximal effect.
SMILES,Potency,"activity change, negative = cytotoxicity"
CC(C)OB(OC(C)C)OC(C)C,inactive,–
CC(C)(C)NC(=O)[C@H]1CC[C@H]2[C@@H]3CC[C@H]4NC(=O)C=C[C@]4(C)[C@H]3CC[C@]12C,inactive,–
CC(C)=CCCC(C)CCO (stereo not given),inactive,–
c1ccncc1,inactive,–
Cc1[nH]c(=O)c(C#N)cc1-c1ccncc1,inactive,–
Cc1ccc(C)c(O)c1C,inactive,–
CCCCNS(=O)(=O)c1ccccc1,inactive,–
Nc1ccc(Nc2ccccc2)cc1,inactive,–
OCCO,inactive,–
OC(CCl)CCl,inactive,–
CC(=O)Oc1ccccc1C(=O)Nc1ncc([N+](=O)[O-])s1,inactive,–
CC(=O)c1ccccn1,inactive,–
CCC(C)c1ccccc1O (stereo not given),inactive,–
S=C(NC1CCCCC1)NC1CCCCC1,inactive,–
CCCCOCCOCCOCCO,inactive,–
COc1ccc(OC)c(C(O)CNC(=O)CN)c1 (stereo not given),inactive,–
CCOCCOCCO,inactive,–
NNc1ccc(C(=O)O)cc1,inactive,–
CC1=CC2C3CC(C=C3C)C2C1 (stereo not given),inactive,–
CN(C)c1nc(N(C)C)nc(N(C)C)n1,inactive,–

SMILES,Potency,"activity change, negative = cytotoxicity"
C[C@]12CC[C@H]3[C@@H](CCC4=CC(=O)CC[C@@]43C)[C@@H]1CC[C@@H]2C(=O)CO,inactive,–
CCCC(=O)O,inactive,–
C/C=C/C(=O)O,inactive,–
CN1C(C(=O)Nc2ccccn2)=C(O)c2ccccc2S1(=O)=O,inactive,–
O=CCc1ccccc1,inactive,–
O=C1OC2(c3cc(Br)c(O)c(Br)c3Oc3c2cc(Br)c(O)c3Br)c2c(Cl)c(Cl)c(Cl)c(Cl)c21,inactive,–
COC(=O)C1=C(C)NC(C)=C(C(=O)OCCN(C)Cc2ccccc2)C1c1cccc([N+](=O)[O-])c1 (stereo not given),24.4 µM (active) and 10.7 µM (active),–
O=C=Nc1ccc(Cc2ccc(N=C=O)cc2)cc1,inactive,–
O=C(c1ccccc1)c1ccc(O)cc1O,inactive,–
CCC(C)CO (stereo not given),inactive,–
c1cc(-c2ccncc2)ccn1,–,-3.41% (inactive)
Oc1ccc(O)cc1,inactive,–
O=CCCCC=O,inactive,–
Brc1cc(Oc2cc(Br)c(Br)c(Br)c2Br)c(Br)c(Br)c1Br,inactive,–
Cn1cnc([N+](=O)[O-])c1Sc1ncnc2nc[nH]c12,inactive,–
C[Si](C)(C)O[Si](C)(C)C,inactive,–
OC[C@H]1O[C@@H]2O[C@H]3[C@H](O)[C@@H](O)[C@@H](O[C@H]4[C@H](O)[C@@H](O)[C@@H](O[C@H]5[C@H](O)[C@@H](O)[C@@H](O[C@H]6[C@H](O)[C@@H](O)[C@@H](O[C@H]7[C@H](O)[C@@H](O)[C@@H](O[C@H]8[C@H](O)[C@@H](O)[C@@H](O[C@H]1[C@H](O)[C@H]2O)O[C@@H]8CO)O[C@@H]7CO)O[C@@H]6CO)O[C@@H]5CO)O[C@@H]4CO)O[C@@H]3CO,inactive,–
CN(C)CCC=C1c2ccccc2CCc2ccccc21,inactive and 43.6 µM (active),–
CCOC(=O)C(C#N)=C(c1ccccc1)c1ccccc1,inactive,–
COC(C)COC(C)COC(C)CO (stereo not given),inactive,–
